PubChem BioAssay (NCATS)
A number with no mark means an inactive call. Records with an inconclusive call do not appear. Where a call stands in place of a potency, no number is given. Calls of active or inactive are those of the source. Calls follow the shape of the dose curve; as a rule, active = well fitted curve in the direction sought with a large enough effect; inconclusive = small, poorly fitted or top-dose-only effect, or another doubt; inactive = no such curve, though single readings can be large; an effect the other way counts as inactive or inconclusive.

Legend:
[1] = target: Glutathione peroxidase 1 (Homo sapiens) (UniProt P07203); experiment: Primary qHTS Assay for Inhibitors of Recombinant Selenoprotein Glutathione Peroxidase 1 (GPX1) (AID 1845191); also: nearly all actives have a fitted effect of over 65% in size
How it was run: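 Recombinant GPX1 (10 nM final) was preincubated with compound for 30 min at room temperature, then reacted with 1 mM GSH, 0.5 mM CHP, 0.5 mM NADPH and 100 nM glutathione reductase; NADPH fluorescence (340/450 nm) was read at 0 and 15 min.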

[2] = target: Phospholipid hydroperoxide glutathione peroxidase GPX4 (Homo sapiens) (UniProt P36969); experiment: Primary qHTS Assay for Inhibitors of Recombinant Selenoprotein Glutathione Peroxidase 4 (GPX4) (AID 1845192); also: nearly all actives have a fitted effect of over 65% in size; as to activity change, negative = inhibition: series mostly up to about 50 µM
How it was run: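 GR-coupled readout: 100 nM GR, 1 mM GSH, 0.5 mM NADPH; NADPH fluorescence (ex 340/em 450 nm) read at t=0 and after 15 min RT. GPX4 200 nM, preincubated 30 min with compound; substrate 0.5 mM CHP.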

[3] = target: Luciferin 4-monooxygenase (Photinus pyralis) (UniProt P08659); experiment: Primary firefly luciferase (FLuc) qHTS assay for identification of artifact compounds. (AID 1845220); also: nearly all actives have a fitted effect of over 60% in size; also: potency is read from the fitted curve at half-maximal effect; as to activity change, negative = inhibition: series mostly up to about 54 µM
How it was run: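 In this counter-screen for luciferase artifacts, test compounds met substrate (10 uM each luciferin and ATP) before 10 nM enzyme started the reaction. Light output was measured 5 min later.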

[4] = system: Nanoluciferase (engineered Oplophorus gracilirostris luciferase); experiment: Primary Nanoluciferase (NLuc) qHTS assay for identification of artifact compounds. (AID 1845222); also: potency is read from the fitted curve at half-maximal effect
How it was run: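 Using secreted nanoluciferase in S16 culture medium (0.22 um filtered, 1:55 dilution), compounds were preincubated 15 min at RT. Signal was generated with Nano-Glo reagent (1:100) over 5 min.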

[5] = Primary fluorescence-based thiol-reactive (MSTI) qHTS assay for identification of artifact compounds. (AID 1845221); also: nearly all actives have a fitted effect of over 65% in size; also: potency is read from the fitted curve at half-maximal effect;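 as to activity change, negative = thiol reactive: series mostly up to about 54 µM; thiol-reactive compounds lower the probe fluorescence signal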
How it was run: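 Reactivity toward the thiol probe MSTI (4 uM) is scored by fluorescence at Ex/Em 525/598 nm after 1 h at room temperature. Acetyl-MSTI and MSTI define the activity scale.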

[6] = Primary redox qHTS assay for identification of artifact compounds. (AID 1845223)
How it was run: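 Amplex Red (25 uM) and HRP (250 mU/mL) in HBSS, with compounds for 15 min, then 250 uM DTT for 30 min, room temperature, dark. Fluorescence 525/598 nm read; normalized to DMSO and 10 uM DA3003; Hill fit.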

Sequence of Phospholipid hydroperoxide glutathione peroxidase GPX4 (Homo sapiens) (P36969 whole entry, looked up): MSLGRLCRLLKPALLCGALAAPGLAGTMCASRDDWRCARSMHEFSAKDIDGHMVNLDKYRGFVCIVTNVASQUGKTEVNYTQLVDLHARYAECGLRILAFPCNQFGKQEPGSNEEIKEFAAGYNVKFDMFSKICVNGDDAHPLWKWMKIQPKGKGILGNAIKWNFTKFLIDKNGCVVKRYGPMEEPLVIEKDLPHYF
Sequence of Glutathione peroxidase 1 (Homo sapiens) (P07203 whole entry, looked up): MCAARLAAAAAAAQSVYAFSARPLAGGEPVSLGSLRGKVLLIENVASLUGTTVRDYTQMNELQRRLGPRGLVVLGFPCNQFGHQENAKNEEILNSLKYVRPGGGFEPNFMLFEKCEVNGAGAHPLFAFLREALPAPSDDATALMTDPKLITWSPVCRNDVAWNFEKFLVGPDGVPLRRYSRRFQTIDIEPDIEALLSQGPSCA

Row | Structure (SMILES) | Potency [1] | Potency [2] | Potency [3] | Potency [4] | Potency [5] | Potency [6] | activity change, negative = inhibition [3] | activity change, negative = thiol reactive [5] | redox activity (% of DA3003) [6]
1 | COc1cc(N2CCC(N3CCN(C)CC3)CC2)ccc1Nc1ncc(Cl)c(Nc2ccccc2P(C)(C)=O)n1 | inactive | inactive | inactive | inactive |  |  |  |  | 
2 | O=C(NCCCN1CCOCC1)c1cnn2c(-c3ccccc3)cc(-c3ccccc3)nc12 | inactive | inactive | inactive |  | inactive | inactive |  |  | 
3 | CC(=O)OC1C(=O)C2C3OCC4=C3[C@@](C)(CC[C@@H]4O)CC[C@]2(C)[C@H]1C(C)C (some centres undefined) | inactive | inactive | inactive | inactive |  |  |  |  | 
4 | CCC(C)C(=O)Oc1cc(C)ccc1C1(COC(=O)C(C)C)CO1 (centres undefined) | inactive | inactive | inactive |  | inactive | inactive |  |  | 
5 | O=C(NC1CCC1)c1ccc(C#Cc2cccc(F)c2)nc1 | inactive | inactive | inactive |  | inactive | inactive |  |  | 
6 | COc1cc(O)cc(OC2OC(CO)C(O)C(O)C2O)c1 (centres undefined) | inactive | inactive | inactive |  | 9.47 µM (active) | inactive |  |  | 
7 | C=CC1(C)CC(O)C(C(=C)C(=O)OC)C(O)C1C(=C)CO (centres undefined) | inactive | inactive | inactive |  | inactive | inactive |  |  | 
8 | C=C1C(=O)OC2CC(C)=C(C(C)CCCOC(C)=O)C(OC(=O)CC(C)CC)C12 (centres undefined) | inactive | inactive | inactive |  | inactive | inactive |  |  | 
9 | C=C1C(=O)OC2/C=C(\C)CC/C=C(\C)CC(OC(C)=O)C12 (centres undefined) | inactive | inactive | inactive |  | inactive | inactive |  |  | 
10 | CC(C)CC(=O)c1c(O)cc2c(c1O)C(CC(C)C)C1=C(O2)C(C)(C)C(=O)C(C)(C)C1=O (centres undefined) | inactive | inactive | inactive | inactive |  |  |  |  | 
11 | O=C(Nc1ccc(N(Cc2ccsc2)C(=O)Cn2nnc3ccccc32)cc1)C1CC1 | inactive | inactive | inactive |  | inactive | inactive |  |  | 
12 | NS(=O)(=O)c1ccc(N2CCN(CC[C@@H]3OCCc4ccccc43)CC2)cc1 | inactive | inactive | inactive |  | inactive | inactive |  |  | 
13 | CC1OC(=O)C[C@@H]2C(C(=O)O)=CO[C@@H](O[C@H]3O[C@H](CO)[C@@H](O)[C@H](O)[C@H]3O)[C@H]12 (some centres undefined) | inactive | inactive | inactive |  | inactive | inactive |  |  | 
14 | C=CCCN1CCC2(CC1)CN(C(=O)c1c(F)cccc1F)c1ccc(Cl)cc12 | inactive | inactive | inactive |  | inactive | inactive |  |  | 
15 | CC(C)NC(=O)N1CC[C@H](N=C2Nc3cc(F)ccc3N(CC(F)F)c3ccc(Cl)cc32)C1 | inactive | inactive |  |  |  |  | 1.25% [at 11.6 µM] | 70.3% [at 11.5 µM] | 12.5% [at 11.5 µM]
16 | C[C@@H]1C[C@H]2O[C@@]3(O[C@@H]2C(C)(C)O)C(O)[C@@]2(C)C4CCC5C(C)(C)[C@@H](O[C@H]6OC[C@H](O)[C@@H](O)[C@@H]6O)CC[C@@]56C[C@@]46CC[C@]2(C)C13 (some centres undefined) | inactive | inactive | inactive |  | inactive | inactive |  |  | 
17 | CC(C)c1noc(C2CCN(c3ncnc(Nc4ccc(S(C)(=O)=O)cc4F)c3[N+](=O)[O-])CC2)n1 | inactive | inactive | inactive |  | inactive | inactive |  |  | 
18 | Cc1ccc(N2CCN(CCC3NC(=O)c4ccccc43)CC2)cc1C (centres undefined) | inactive | inactive | inactive | inactive |  | inactive |  |  | 
19 | COC(=O)c1ccc2c(c1)nc(NC(=O)c1ccccc1)n2CCCc1ccccc1 | inactive | inactive | inactive | inactive |  | inactive |  |  | 
20 | CCC/C=C/C=C/C1CC(O)C2(O)C(=O)OCC12 (centres undefined) | inactive | inactive | inactive | inactive |  |  |  |  | 
21 | CN1CC[C@@H](c2c(O)cc(O)c3c(=O)cc(-c4ccc(C(F)(F)F)cc4Cl)oc23)[C@@H]1CO | inactive | inactive | inactive | inactive |  |  |  |  | 
22 | COc1ccc2c(c1)C(C(=O)N(Cc1ccc(N(C)C)cc1)c1ccc(C(C)C)cc1)CCC2 (centres undefined) | inactive | inactive | inactive | inactive |  | inactive |  |  | 
23 | COC1C(OC(=O)/C=C/C=C/C=C/C=C/C(=O)O)CCC2(CO2)C1C1(C)OC1CC=C(C)C (centres undefined) | inactive | inactive | inactive | inactive |  | inactive |  |  | 
24 | CCOc1cn(-c2ccc(F)cc2C)nc1C(=O)Nc1ccc(Oc2ccnc3cc(OC)c(OC)cc23)c(F)c1 | inactive | inactive | inactive | inactive |  | inactive |  |  | 
25 | COc1cc(CCc2ccc(OCC=C(C)C)cc2)cc(OC)c1OC | inactive | inactive | inactive | inactive |  |  |  |  | 

Row | Structure (SMILES) | Potency [1] | Potency [2] | Potency [3] | Potency [4] | Potency [5] | Potency [6] | activity change, negative = inhibition [3] | activity change, negative = thiol reactive [5] | redox activity (% of DA3003) [6]
26 | CC(=O)O[C@@H]1C2=C(O)C(=O)[C@](C)(OC(C)=O)C(=O)C2=CO[C@@]12O[C@@H](C)CC[C@H]2OC(C)=O | inactive | inactive | inactive | inactive |  |  |  |  | 
27 | CC1CCCC[C@H]2C(=O)C=C[C@H](O)[C@@H]2CC(=O)O1 (some centres undefined) | inactive | inactive | inactive | inactive |  | inactive |  |  | 
28 | CN1CCN(C2=Nc3ccccc3Nc3ccc(Cl)cc32)CC1 | inactive | inactive | inactive | inactive |  | inactive |  |  | 
29 | COc1cc2ncnc(Nc3ccc(O)c(Br)c3)c2cc1OC | inactive | inactive | inactive | inactive |  | inactive |  |  | 
30 | C=CC(=O)N1CCC[C@@H](n2nc(-c3cccc(C(=O)Nc4ccc(C(C)C)c(C)c4)c3)c3c(N)ncnc32)C1 | inactive | inactive | 6.75 µM (active) | inactive |  | inactive |  |  | 
31 | C/C=C(\C)[C@@H]1C(C)=C[C@@H]2[C@H]([C@@H]1/C=C/C=C/C(=O)O)[C@@H](C)CC[C@@H]2O | inactive | inactive | inactive | inactive |  |  |  |  | 
32 | Cc1c(C(=O)NCc2cccnc2)nn(-c2ccc(Cl)cc2Cl)c1-c1ccc(Cl)cc1 | inactive | inactive | inactive | inactive |  | inactive |  |  | 
33 | CCOc1ccc(-n2c([C@@H](C)N(Cc3cccnc3)C(=O)Cc3ccc(OC(F)(F)F)cc3)nc3ncccc3c2=O)cc1 | inactive | inactive | inactive | inactive |  | inactive |  |  | 
34 | O=C(NC1CCN(CCCCC2(C(=O)NCC(F)(F)F)c3ccccc3-c3ccccc32)CC1)c1ccccc1-c1ccc(C(F)(F)F)cc1 | inactive | inactive | inactive | inactive |  | inactive |  |  | 
35 | COc1ccc([C@H](Cc2ccncc2)c2ccccc2)cc1OC1CCCC1 | inactive | inactive | inactive | inactive |  | inactive |  |  | 
36 | C/C=C/[C@@H]1C=C[C@@H]2C[C@H](C)CC[C@H]2[C@]1(C)/C(O)=C1/C(=O)[C@@H](CO)N(C)C1=O | inactive | inactive | inactive | inactive |  |  |  |  | 
37 | CC(=O)O[C@]1(C(C)=O)CC[C@H]2[C@@H]3CCC4=CC(=O)CCC4=C3[C@@H](c3ccc(N(C)C)cc3)C[C@@]21C | inactive | inactive | inactive | inactive |  | inactive |  |  | 
38 | O=C(NS(=O)(=O)c1ccc(Br)s1)c1ccc(Cl)cc1Cl | inactive | inactive | inactive | 6.75 µM (active) |  | inactive |  |  | 
39 | Cc1cc(F)ccc1[C@H]1C[C@@H](N2CCN3C(=O)CC[C@H]3C2)CCN1C(=O)N(C)[C@H](C)c1cc(C(F)(F)F)cc(C(F)(F)F)c1 | inactive | inactive | inactive | inactive |  | inactive |  |  | 
40 | CC(C)(O)/C=C/C(=O)[C@](C)(O)[C@H]1[C@H](O)C[C@@]2(C)[C@@H]3CC=C4[C@@H](C[C@H](O[C@@H]5O[C@H](CO)[C@@H](O)[C@H](O)[C@H]5O)C(=O)C4(C)C)[C@]3(C)C(=O)C[C@]12C | inactive | inactive | inactive | inactive |  | inactive |  |  | 
41 | COc1cc(CCO)ccc1O[C@@H]1O[C@H](CO)[C@@H](O)[C@H](O)[C@H]1O | inactive | inactive | inactive | inactive |  | inactive |  |  | 
42 | NCCOc1cc(C(=O)Nc2cc(OCCN)c3ccccc3n2)nc(C(=O)Nc2cc(OCCN)c3ccccc3n2)c1 | inactive | inactive | inactive | inactive |  |  |  |  | 
43 | COCc1c(Cl)ccc2c1CC[C@H]2c1ncc[nH]1 | inactive | inactive | inactive | inactive |  | inactive |  |  | 
44 | CN(C)CCN(Cc1ccccc1)C(=O)c1cc(-c2ccc(F)cc2)n2nc(C(C)(C)C)cc2n1 | inactive | inactive | inactive | inactive |  | inactive |  |  | 
45 | C=C(C(=O)OC[C@H]1O[C@@H](OC(=O)/C=C/c2ccccc2)[C@H](O)[C@@H](O)[C@@H]1O)C(O)CO (some centres undefined) | inactive | inactive | inactive | inactive |  | inactive |  |  | 
46 | CN1CCc2cc3c(cc2C(=O)Cc2cc4c(cc2C1)OCO4)OCO3 | inactive | inactive | inactive | inactive |  | inactive |  |  | 
47 | C=C1[C@@H](OC(C)=O)CC[C@@]2(C)[C@@H](OC(C)=O)[C@H](OC(C)=O)C3=C(C)C[C@H](OC(=O)C(C)CC)[C@@H]([C@@H](OC(C)=O)[C@H]12)C3(C)C (some centres undefined) | inactive | inactive | inactive | inactive |  |  |  |  | 
48 | O=C(Nc1cccc([N+](=O)[O-])c1)c1cccc(S(=O)(=O)N2CCCCCC2)c1 | inactive | inactive | inactive | inactive |  | inactive |  |  | 
49 | CCCc1cc(C)[nH]c(=O)c1CNC(=O)c1cc(-c2ccc(N3CCN(C(C)C)CC3)nc2)cc2c1cnn2C(C)C | inactive | inactive | inactive | inactive |  | inactive |  |  | 
